Measurements published in publication PMC12136788.
Changes are numbered by the printed parent chain. Over roughly 5,800 sequences, “enrichment r” has its median near 0.68; the highest 2% begin near 11. The sample holds the highest values, similar sequences and a random draw of the others, so the mix is not that of the screen.

T1: UNK ZnF1-6 (called full-length) (human, UniProt Q9C0B0 30-357)
T1 sequence: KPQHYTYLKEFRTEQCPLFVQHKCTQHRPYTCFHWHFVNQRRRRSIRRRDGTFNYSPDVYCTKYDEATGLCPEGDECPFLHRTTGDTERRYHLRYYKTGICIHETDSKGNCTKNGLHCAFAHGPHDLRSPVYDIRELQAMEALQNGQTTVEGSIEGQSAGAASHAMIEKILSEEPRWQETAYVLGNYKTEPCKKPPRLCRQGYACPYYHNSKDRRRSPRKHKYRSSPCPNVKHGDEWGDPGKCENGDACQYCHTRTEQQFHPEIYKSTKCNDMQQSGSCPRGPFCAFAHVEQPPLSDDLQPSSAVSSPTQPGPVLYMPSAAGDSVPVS

B1: chr10:91630394:91630495:-|CDS|ENSG00000119938|unk|total|mutant (ssRNA)
RNA: GGGAGUUCUACAGUCCGACGAUCCUUGGACCUUAAUGAUAUCUCCUCUGCCUUAAAACACCACGAGGAGAAAAACUUGAUUUCCGAUUUCCCUCAGCCUUCAACCGAUUACUUAAGUUUCCGGAGCCACUUUCAGAAGAACUUCAACAGAGGAUUGAGCAUCA
B2: chr11:20048915:20049016:+|CDS|ENSG00000166833|unk|total|mutant (ssRNA)
RNA: GGGAGUUCUACAGUCCGACGAUCGAGCAGUGGGAGCAGCAGUCCUCUCUACAGCAAGAAUGUGGACCUCAACCAGUCUCCGCCCGCCUCCAGCCCCAGCUCAGCCCACUCGGCCCCUUCCAACAGCCUCACCUGGGGCACCAACAACAGAGGAUUGAGCAUCA
B3: chr1:178479239:178479534:-|three_prime_utr|ENSG00000188585|control|control|control (ssRNA)
RNA: GGGAGUUCUACAGUCCGACGAUCCAGUUUCUGUUUCAUGCAAUCUUCUCUGGAUUUUGAGUAAAUUUUAAUUUUUUAAUCCCUAGUAGAACAAGAUUAGGAAGAACUCGACAUGUGCCAAAAAGCACAGACCUACAACUAACACAACAGAGGAUUGAGCAUCA
B4: chr1:214641902:214642005:+|CDS|ENSG00000117724|unk|total|mutant (ssRNA)
RNA: GGGAGUUCUACAGUCCGACGAUCAGAAAUCAAUGUAAUUUUAAACCUCAGAUGGAUCUUGAAGUUAAAGAAAUUUCUCCCGACCGUUAUAAUGCGCAGUUGGUGCAAUCCGAAGCUAUGCUAAGAAAUAAGGAAUUAAAACUUCAACAGAGGAUUGAGCAUCA
B5: chr20:31664451:31666086:-|three_prime_utr|ENSG00000171552|control|control|control (ssRNA)
RNA: GGGAGUUCUACAGUCCGACGAUCAUGCAGCCCAUGCCCACCUGCCCAUCACAGGGUUGGGCCCAGAUCUGGUCCCUUGCAGCUAGUUUUCUAGAAUUUAUCACACUUCUGUGAGACCCCCACACCUCAGUUCCCUUGGCCUCACAACAGAGGAUUGAGCAUCA
B6: chr10:100209595:100209696:-|CDS|ENSG00000213341|unk|FALSE|unique (ssRNA)
RNA: GGGAGUUCUACAGUCCGACGAUCACUUCUUUCAGAGACAGGAAUUUCUCUGGAUCCUCGGAAACCAGCCUCUCAAUGUGUUCUAGAUGGAGUUGUAAGAAAAUUAAUUAUAAUAUCCCUAGAGUAUGUGAAAUCUAGAGGGAUCAACAGAGGAUUGAGCAUCA
B7: chr1:56708525:56708626:+|3pUTR|ENSG00000162409|unk|FALSE|unique (ssRNA)
RNA: GGGAGUUCUACAGUCCGACGAUCACCUUUCUCAAAUUCUUUUUGCCUCUAUUUAUUUUUGCAUUUCACCAACAGUGAUAAAAUAGUUAAAUGAAACAAAGCAAAGUAUCAACAGUCCCUUAAAUGAGAAUCCUUAUCUUUGAUCAACAGAGGAUUGAGCAUCA
B8: chr12:81257974:81259660:-|three_prime_utr|ENSG00000139220|control|control|control (ssRNA)
RNA: GGGAGUUCUACAGUCCGACGAUCAUGACUUAUUAAAAGCUGAAAAAUGUGAUUUUUGGGGGGAGUCAGAUAUUACAUUUGAUUAGUUUACUACAAAUUGUAAUAAAAUGCUUAAGUCAUUUGAAUAAUAAACAUCAUCUACAUCAACAGAGGAUUGAGCAUCA
B9: chr8:116643852:116643953:-|3pUTR|ENSG00000147677|unk|FALSE|unique (ssRNA)
RNA: GGGAGUUCUACAGUCCGACGAUCUGUUGUGAAUGAGGAAUUAGGAAUUAGGAGAAUGGUAGUACAUUGGGAAAAACAUAUUUUAGUAAUUUUUAUAUUUUAAAGAUAAUCACAGAUUUUGCUGUUUGUGCAUCACCAAAAUCACAACAGAGGAUUGAGCAUCA
B10: chr5:132541444:132541810:-|three_prime_utr|ENSG00000113525|control|control|control (ssRNA)
RNA: GGGAGUUCUACAGUCCGACGAUCAAAUUGAUAUACUUUUUUCUUAUUUAACUUAACAUUCUGUAAAAUGUCUGUUAACUUAAUAGUAUUUAUGAAAUGGUUAAGAAUUUGGUAAAUUAGUAUUUAUUUAAUGUUAUGUUGUGUCAACAGAGGAUUGAGCAUCA
B11: chr8:116643852:116643953:-|3pUTR|ENSG00000147677|unk|total|mutant (ssRNA)
RNA: B9 RNA with U41C, A42C, U48C, A49C, U59C, A60C, U83C, A84C
B12: chr9:83661418:83661519:-|3pUTR|ENSG00000135018|msi1|FALSE|unique (ssRNA)
RNA: GGGAGUUCUACAGUCCGACGAUCUAUAGUUGGGUGACCAGAUUUUGUCCUGCAUCUGUCCAGUUUAUUUGCUUUUUAAACAUUAGCCUAUGGUAGUAAUUUAUGUAGAAUAAAAGCAUUAAAAAGAAGCAAAUCAUUUGCACUCAACAGAGGAUUGAGCAUCA
B13: chr16:11872726:11872856:-|3pUTR|ENSG00000103342|msi1_unk|FALSE|overlapping (ssRNA)
RNA: GGGAGUUCUACAGUCCGACGAUCACAUAAUUGCCUACAAUAAUGAAAACCUACAGGAAUUUUUUUAUUUUUCAUUUUCCCCUUAGGCAUAUUUAGUAUUUUUCCCCCAGGCAGAUCAUUCUGAGUGUGCGAGUGUGUGUGCACCAACAGAGGAUUGAGCAUCA
B14: chr6:98868534:98874277:-|three_prime_utr|ENSG00000112234|control|control|control (ssRNA)
RNA: GGGAGUUCUACAGUCCGACGAUCAUUAAAAUUAAUGUGCUUUGUUGGGGUUUAAUUUUGGGAUUGGUUUUGGGUUUUGUUUUUAGUUGUUUUAAUGGUAAGAAUUAAGACAUUUGUAGAUUUUAAAGAAAAAUAUGAAAUUGUCAACAGAGGAUUGAGCAUCA
B15: chr8:80637648:80637749:-|3pUTR|ENSG00000164684|unk|FALSE|unique (ssRNA)
RNA: GGGAGUUCUACAGUCCGACGAUCUGCGCUUAGCUGCAAAGUGCCUGUCAGCAGCUCCAGGCACCAACAAGGUGCCCUUUUAUUAGACAAUUCCUGCCCGAACAUAACCAUAUUGCAGAUGAAAAUUUUCAAUAGAGAAUGACACAACAGAGGAUUGAGCAUCA

Each binder was assayed against T1, UNK ZnF1-6 (called full-length) (assay: nsRBNS (natural sequence RNA bind-n-seq); RBNS binding buffer (assumed for nsRBNS): 25 mM Tris pH 7.5, 150 mM KCl, 3 mM MgCl2, 0.01% Triton X-100, 500 ug/ml BSA, 20 U/ml SUPERase-In, 4 C; UNK is unkempt and MSI1 is Musashi-1; names of the RNAs are library labels; protein concentration not given here; high values mean tight binding).

| Binder | binding signal [enrichment R] |
| --- | --- |
| B1 | 0.273 |
| B2 | 0.913 |
| B3 | 0.449 |
| B4 | 0.401 |
| B5 | 1.85 |
| B6 | 0.651 |
| B7 | 0.947 |
| B8 | 0.956 |
| B9 | 22.5 |
| B10 | 7.43 |
| B11 | 0.568 |
| B12 | 7.97 |
| B13 | 11.3 |
| B14 | 12.9 |
| B15 | 0.967 |
